In general, viability refers to the share of living cells, or the viability signal relative to a control. The AC50 is the concentration at which the activity in the assay is half-maximal.

A short description of assay [1]: P. berghei load reduction in hepatocytes – cell-based, HepG2, luciferase luminescence, HepG2 viability, primary screen (AID 624349; in the data active means parasite load remaining mostly below about 12%, no sharp cut-off; inactive means mostly above about 10%;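 further: 100% = mean of DMSO negative control wells on the same plate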). The note with it: P. berghei liver stage in HepG2, luciferase luminescence, concentration not given here; parasite load remaining: stronger effect = lower value; viability: measured here: HepG2 viability without parasites.
A short description of assay [2]: liver-stage malaria parasite load reduction – cell-based, known kinase inhibitor set, luminescence, hepatoma host viability (AID 624392).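 Further: infected cells incubated roughly two days before readout.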 The note with it: Plasmodium liver stage in hepatoma cells, luciferase luminescence, concentration not given here; liver cell % of control: measured here: host liver cell viability; parasite % of control: stronger effect = lower value.
A short description of assay [3]: altered dexamethasone sensitivity, NF-kB reporter, cell-based, luciferase, IL-1B stimulus (AID 624486).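 On percent of negative control (+Dex): 100% = mean signal of vehicle control wells on the plate.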 The note with it: IL-1B + dexamethasone, luminescence; percent of negative control (+Dex): actives lie on both sides, concentration not given here; z-score: measured here: IL-1B alone, no Dex.
Assay [4] can be described thus: C. elegans survival during P. aeruginosa infection – whole organism (AID 651566).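 Further: tested at 14 µM; sign flipped so higher z means a lower ratio.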 The note with it: C. elegans killed by P. aeruginosa, survival ratio.
A short description of assay [5]: pro-inflammatory signaling induction in mouse macrophages – cell-based, murine, luminescence (AID 652131). The note with it: murine macrophage pro-inflammatory reporter, stronger effect = higher value.
Assay [6] concerns the target Cellular tumor antigen p53 (Homo sapiens) (UniProt P04637). Briefly: GFP-p53 level modulators in HPV16+ cells – imaging, known kinase inhibitor set, EGFP/DsRed ratio (AID 1053116).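 Further: cells exposed to compounds for 24 h at 37 °C before reading.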 The note with it: GFP-p53 stability, stronger effect = higher value; EGFP object count: measured here: GFP-p53 positive objects count.
Assay [7] in a line: inducers of IRF3 signaling, differentiated THP-1 – cell-based, PMA-stimulated THP-1, luminescence (AID 1053176). The note with it: PMA-differentiated THP-1, IRF3 reporter luminescence; stronger effect = higher value.
The nature of assay [8]: viability loss in pontine glioma line – cell-based, SU-DIPG-XIII, MIPE4.0, CellTiter-Glo, qHTS, dose response (AID 1347061; cut-off not given, nearly all actives have AC50 up to about 37 µM;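 further: cells exposed to compound for 48 hours before readout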). The note with it: CellTiter-Glo ATP luminescence.
The nature of assay [9]: viability loss in pontine glioma line – cell-based, JHH-DIPG-1, MIPE4.0, CellTiter-Glo, qHTS, dose response (AID 1347062; cut-off not given, nearly all actives have AC50 up to about 27 µM). The note with it: JHH-DIPG-1 viability, CellTiter-Glo ATP luminescence. Background: ATP-based viability assays read luminescence as a measure of living cells.
Assay [10] is described as follows: viability loss in pontine glioma line – cell-based, SU-DIPG-IV, MIPE4.0, CellTiter-Glo, qHTS, dose response (AID 1347063; cut-off not given, nearly all actives have AC50 up to about 30 µM;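 further: compound exposure lasted 48 hours before the viability readout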). The note with it: CellTiter-Glo ATP luminescence.
A short description of assay [11]: viability loss in pontine glioma line – cell-based, SU-DIPG-XXV, MIPE5.0, CellTiter-Glo, qHTS, dose response (AID 1347065; cut-off not given, nearly all actives have AC50 up to about 26 µM;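 further: cells exposed to compound for 48 hours before ATP readout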). The note with it: CellTiter-Glo ATP luminescence.
Assay [12] is described as follows: growth inhibition of DIPG cells – cell-based, MIPE4.0 library, CellTiter-Glo luminescence, qHTS (AID 1347066; cut-off not given, nearly all actives have AC50 up to about 30 µM;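 further: cells exposed to compound for 48 hours before readout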). The note with it: SU-DIPG-VI viability, CellTiter-Glo ATP luminescence.
A short description of assay [13]: JHH-DIPG-1 glioma cell viability, MIPE5.0 library, CellTiter-Glo luminescence, qHTS (AID 1347067; cut-off not given, nearly all actives have AC50 up to about 26 µM;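 further: cells exposed to compound for 48 hours before readout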). The note with it: JHH-DIPG-1 glioma viability, CellTiter-Glo ATP luminescence.
Assay [14] is described as follows: growth inhibition of DIPG cells – cell-based, MIPE5.0 library, qHTS (AID 1347068; cut-off not given, nearly all actives have IC50 up to about 30 µM). The note with it: SU-DIPG-XXV viability. For orientation: qHTS replaces the single test concentration by a dilution series.
Assay [15] is described as follows: MELAS cybrid and Rieske KO viability enhancers – cell-based, MELAS cybrids, Rieske KO mouse fibroblasts, CellTiter-Glo, primary screen (AID 1508586;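 active means mean z-score across replicates of 1.96 or higher in either the MELAS or the Rieske mutant cell line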;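 further: z relative to plate mean and SD of compound and empty wells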). The note with it: low glucose.
Assay [16] can be described thus: viability loss in pontine glioma line – cell-based, SU-DIPG-XVII, MIPE5.0, CellTiter-Glo, qHTS, dose response (AID 1347060; cut-off not given, nearly all actives have AC50 up to about 26 µM;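 further: cells exposed to compound for 48 hours before viability readout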). The note with it: CellTiter-Glo ATP luminescence.
Where [17] appears, read: MELAS cybrid survival, CellTiter-Glo 48 h, stronger effect = higher value.
[18] abbreviates: Rieske KO mouse fibroblast survival, CellTiter-Glo 72 h.

Records with an inconclusive call do not appear. Active and inactive are the calls of the source. Unless noted, how the calls were made is not given here.

Cellular tumor antigen p53 (Homo sapiens), sequence (P04637 whole entry, looked up): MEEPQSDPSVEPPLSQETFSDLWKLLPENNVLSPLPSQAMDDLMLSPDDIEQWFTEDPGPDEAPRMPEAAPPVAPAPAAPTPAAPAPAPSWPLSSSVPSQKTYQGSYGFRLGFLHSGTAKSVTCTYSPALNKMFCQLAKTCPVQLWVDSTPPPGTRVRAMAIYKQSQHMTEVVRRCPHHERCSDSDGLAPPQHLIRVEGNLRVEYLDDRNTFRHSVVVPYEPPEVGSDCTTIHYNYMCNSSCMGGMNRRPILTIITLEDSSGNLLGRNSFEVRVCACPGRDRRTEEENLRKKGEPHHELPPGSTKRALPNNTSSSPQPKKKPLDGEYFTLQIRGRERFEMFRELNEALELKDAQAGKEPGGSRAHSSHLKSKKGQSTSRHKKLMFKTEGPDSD

As to `COc1cc2ncn(-c3cc(OCc4ccccc4S(C)(=O)=O)c(C#N)s3)c2cc1OC`, in [1], the parasite load remaining was 28.4% (inactive). For the same compound, the viability in assay [1] was found to be 80.2%. The same compound gave a liver cell % of control in assay [2] of 84.7%. For the same compound, in assay [2], the parasite % of control was 80.2% (inactive). Further, the percent of negative control (+Dex) in assay [3] is 72.5% (inactive). Also, the z-score is -0.135 in assay [3]; -0.355 (inactive) in assay [4]; 8.9 (active) in assay [5]; 0.713 (inactive) in [15] (setting [17]); -0.131 in assay [15] (setting [18]). In addition, in assay [6], the EGFP object count came to 7.5. Also, the EGFP/DsRed ratio in assay [6] was 0.318 (inactive). Further, the fraction signal in assay [7] was 0.0015 (inactive). The compound was called inactive in [8], in [9], in assay [10], in [11], in assay [12] and in [13]. The call in assay [14] was inactive.
As to `CN(C)c1ccc2[nH]c(O)c(C=Nc3ccc(S(N)(=O)=O)cc3)c2c1`, the liver cell % of control in assay [2] came to 88.2%. Further, in assay [2], the parasite % of control is 103% (inactive). In addition, the percent of negative control (+Dex) in [3] is 93% (inactive). Besides, the z-score in assay [3] is 0.245; in assay [4] it was 0.065 (inactive); in assay [5] it was 0.675 (inactive); in [15] (setting [17]) it was 1.57 (inactive); in assay [15] (setting [18]), -0.102. In addition, in assay [6], the EGFP object count was determined as 6.5. Moreover, the EGFP/DsRed ratio in assay [6] was 0.209 (inactive). Also, the fraction signal in assay [7] is -0.008 (inactive).
For `Cn1cc(/C=C2\C(=O)Nc3cccnc32)c2ccccc21`, the liver cell % of control in [2] turned out to be 210%. Besides, the parasite % of control in assay [2] is 18.2% (inactive). In addition, in assay [3], the percent of negative control (+Dex) was 92.5% (inactive). Also, the z-score in assay [3] is 0.27; in assay [4], 0.915 (inactive); in assay [5], 5.16 (inactive); in assay [15] (setting [17]) it was 0.351 (inactive); in assay [15] (setting [18]) it was -0.515. Further, the EGFP object count in assay [6] turned out to be 4. The EGFP/DsRed ratio in assay [6] is 0.0768 (inactive). The fraction signal in assay [7] is -0.0095 (inactive). Also, the concentration at half-maximal activity (AC50) in assay [16] was 8.33 µM (active); in assay [11] it was 9.34 µM (active). Also, the compound was classed as inactive in assay [9], in assay [10], in assay [12] and in assay [14].
In [2], `CS(=O)(=O)CCNCc1nc(-c2ccc3ncnc(Nc4ccc(OCc5cccc(C(F)(F)F)c5)cc4)c3c2)cs1` registered a liver cell % of control of 96.4%. Moreover, the parasite % of control in [2] was 93.1% (inactive). Moreover, the percent of negative control (+Dex) in assay [3] is 91.5% (inactive). Besides, the z-score was -0.43 in [3]; -0.1 (inactive) in assay [4]; 0.202 (inactive) in assay [5]; 0.123 (inactive) in assay [15] (setting [17]); -0.291 in [15] (setting [18]). In assay [6], the EGFP object count amounted to 4.5. The EGFP/DsRed ratio in [6] is 0.116 (inactive). In addition, the fraction signal in [7] was -0.002 (inactive).
`NS(=O)(=O)c1ccc(N=Nc2c(O)[nH]c3ccc(Cl)cc23)cc1` came in with a liver cell % of control in [2] of 91.6%. Also, the parasite % of control in assay [2] is 111% (inactive). Moreover, in [3], the percent of negative control (+Dex) is 112% (inactive). Further, the z-score is 0.905 in assay [3]; 0.005 (inactive) in [4]; 0.24 (inactive) in [5]; 1.43 (inactive) in [15] (setting [17]); -0.311 in assay [15] (setting [18]). In addition, the EGFP object count in assay [6] turned out to be 6.5. The EGFP/DsRed ratio in assay [6] is 0.227 (inactive). Besides, the fraction signal in [7] was 0.0005 (inactive).
